GALR2 agonist: GALR2 (human) receptor agonism | activation, % (concentration not given with the values) | GALR2-expressing cells, agonist activation read-out | 140,000 tested, 0.48% active | O43603 | AID 803; in the data active = activation above about 5%, passing the limit was not always enough
Candida biofilm: kills Candida albicans biofilms | C. albicans biofilm + clotrimazole, Alamar Blue | inhibition, % at 6 µM | 85,000 tested, 0.14% active | AID 834;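 active = inhibition above 20%; inactive = inhibition below 20%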;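 note: preformed 24 hr biofilms exposed to compound for 48 hr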
S1P2 blocker: S1P2 (human) receptor antagonism. O95136. cell-based S1P2 antagonist assay, inhibition at 5 uM. inhibition, % at 5 µM. 97,000 tested, 0.21% active; in the data active = inhibition above about 45%;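 note: CRE beta-lactamase reporter cells expressing human S1P2 stimulated with S1P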
Target sequence (O95136 whole entry, looked up): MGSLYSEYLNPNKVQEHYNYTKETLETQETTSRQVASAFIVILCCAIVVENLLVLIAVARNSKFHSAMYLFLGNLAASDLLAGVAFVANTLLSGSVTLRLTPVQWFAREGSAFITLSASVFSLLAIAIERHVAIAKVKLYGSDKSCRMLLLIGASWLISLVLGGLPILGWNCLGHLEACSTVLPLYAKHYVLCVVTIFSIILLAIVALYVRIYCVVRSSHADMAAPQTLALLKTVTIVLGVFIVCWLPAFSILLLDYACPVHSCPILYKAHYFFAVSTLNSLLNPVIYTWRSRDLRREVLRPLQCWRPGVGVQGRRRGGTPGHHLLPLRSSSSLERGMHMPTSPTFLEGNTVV
S1P2 ag: activates the human S1P2 receptor | O95136 | S1P2-expressing cell line, agonist reporter read-out | activation, % at 4.5 µM | 97,000 tested, 0.46% active | AID 729; in the data active = activation above about 16%
GALR2 antag: blocks the human galanin receptor 2. AID 828. GALR2-expressing cells, antagonist mode. 140,000 tested, 0.39% active. inhibition, % at 4 µM; in the data active = inhibition above about 27%;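 note: cells stimulated with galanin 1-16 at roughly its EC80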
Smad3 inh: inhibitors of human Smad3 transcription factor binding. AID 630. 88,000 tested, 0.29% active. P84022. inhibition, % at 25 µM. TR-FRET Smad3/Dy647-FoxH1 peptide binding, europium anti-His;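 active = compounds that reduce the energy-transfer binding signal between the protein and its labelled peptide by more than half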
GALR2 ag confirm: confirmation of human galanin receptor 2 (GALR2) agonists; shares compounds with GALR2 agonist; GALR2-expressing cells, agonist activation; activation, % at 5.6 µM; 460 tested, 10% active; AID 864; in the data active = activation above about 8.4%
BLA activ ctr: activates beta-lactamase reporter in GALR2 agonist counterscreen; shares compounds with GALR2 agonist; CHO NFAT-bla reporter, beta-lactamase FRET activation; activation, % at 5.6 µM; 460 tested, 10% active;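 active = activation above the screen-wide mean activation plus 3 SD, cut at about 8% in these data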
A number is an active result; 0 = inactive; - = not tested or not shown. Compounds with a hit are over-represented: about 1.3% of the library has one in this group of screens.

SMILES	GALR2 agonist	Candida biofilm	S1P2 blocker	S1P2 ag	GALR2 antag	Smad3 inh	others
Cc1oc2cc3c(C(=O)OCCN(C)C)c(C)oc3cc2c1C(=O)OCCN(C)C	-	0	-	-	-	0
CN(C)c1ccc(C(=O)OCc2ccccc2)cc1	0	42.7	0	0	0	0
Cc1nnc(NC(=O)c2sc3nc(-c4cccs4)cc(C(F)(F)F)c3c2N)s1	0	-	0	0	0	-
N#CC1=C(N)Oc2n[nH]c(-c3ccccc3)c2C12C(=O)Nc1ccccc12 (configuration not stated)	11.0	0	-	-	0	0	GALR2 ag confirm=0;BLA activ ctr=0
COC(=O)[C@@H]1O[C@H](SCCN)[C@@H](O)[C@H](O)[C@H]1O	-	-	-	-	-	0
CC(C)CSC[C@@H]1O[C@H](n2cnc3c(N)nccc32)[C@H](O)[C@H]1O	-	-	-	-	-	0
O=C(NCCn1ccc2ccccc21)c1ccc(S(=O)(=O)N2CCCCC2)cc1	0	0	-	-	0	59.0
C/C(=N/NC(=O)CN1CCN(S(=O)(=O)c2ccc(Br)cc2)CC1)c1cccnc1	0	-	-	-	0	-
COC(=O)c1c(C)[nH]c(C(=O)C(C)Sc2nnc(-c3cc(OC)c(OC)c(OC)c3)o2)c1C (configuration not stated)	0	0	0	0	0	0
CCCCC(=O)Nc1c(C)cc(C)cc1Cl	0	0	0	0	0	0
CC(C)(C)c1ccc(C(=O)NCC(=O)OCC(=O)c2ccc3c(c2)-c2ccccc2C3)cc1	0	-	-	-	0	-
COc1ccccc1OCC(=O)c1[nH]c(C)c(C(C)=O)c1C	0	0	51	0	0	0
COc1cccc(-c2cc(C(=O)Nc3cc(C)on3)no2)c1	6.2	0	0	0	0	0
COC(=O)C1=C(C)Nc2ncnn2C1c1ccc(OCc2ccccc2)cc1 (configuration not stated)	104.4	0	-	-	0	0	GALR2 ag confirm=0;BLA activ ctr=0
O=C(O)/C(Cc1ccc([N+](=O)[O-])cc1)=N\O	-	-	-	-	-	0
COC(=O)[C@H]1C[C@@H]1[C@H](NS(=O)(=O)c1ccccc1)c1ccccc1	0	-	-	-	0	-
Cc1nn(-c2ccc(F)cc2)c2sc(C(=O)N3CCCCCC3)cc12	0	0	0	30	0	0
O=c1c(-c2nc3ccccc3s2)cccn1Cc1ccccc1	31	-	0	63	0	-
CCOc1cccc(OCCCCn2ccnc2)c1	0	0	0	83	0	0
CN(C)c1ccc(NC(=O)CC(NCc2ccccn2)C(=O)O)cc1 (configuration not stated)	0	-	-	-	0	-
CCN1C(=O)N/C(=C/c2ccc(C)o2)C1=O	0	-	-	-	0	-
CN(C)N1C(=O)CC(NNC(=O)c2ccncc2)C1=O (configuration not stated)	0	-	-	-	0	-
Cc1ccc(CN2C(=O)N/C(=C\c3ccc(N4CCOCC4)cc3)C2=O)cc1	8.7	-	-	-	0	-	GALR2 ag confirm=0;BLA activ ctr=0
O=C(C#Cc1cccc([N+](=O)[O-])c1)c1ccccc1	0	0	74.9	0	0	0
COc1cc(-c2nn3c(COc4ccccc4)nnc3s2)cc(OC)c1OC	0	0	-	-	0	0
SMILES	GALR2 agonist	Candida biofilm	S1P2 blocker	S1P2 ag	GALR2 antag	Smad3 inh	others
CCOC(=O)c1ccc(NC(=O)Nc2ccc(F)cc2)cc1	0	0	0	22	0	0
CCOC(=O)C1C(=O)CC(C)(O)C(C(=O)OCC)C1c1ccc(OC)cc1 (configuration not stated)	0	0	0	0	0	0
Nc1nc(Cl)cc(N2CCC(c3cc(-c4ccc(Cl)cc4)n[nH]3)CC2)n1	0	-	82	0	0	-
Cc1ccc(CNC(=O)c2cc3c(=O)n4ccccc4nc3n(Cc3ccco3)c2=N)cc1	-	0	-	-	-	0
Cc1ccc(CNC(=O)CSc2c3c(nc4cc(Cl)ccc24)CCCC3)o1	0	0	0	0	0	0
Cc1ccc(/C=C2/NC(=O)N(Cc3ccc(Br)cc3)C2=O)o1	6.1	-	-	-	0	-
CCOC(=O)c1sc(NC(=O)Nc2ccccc2Cl)cc1C	12.8	-	-	-	0	-	GALR2 ag confirm=0;BLA activ ctr=0
Cc1cc2c3c(c1)C(C)(c1ccccc1)CC(C)(C)N3C(=O)C21C(C#N)=C(N)OC2=C1C(=O)CC(C)(C)C2 (configuration not stated)	18.2	0	0	0	0	0	GALR2 ag confirm=0;BLA activ ctr=15.2
CC1=CC2=NC(=O)/C(=C\c3cc(C)n(-c4ccccc4F)c3C)C(=N)N2O1	5.4	-	-	-	0	-
O=C(O)[C@@H]1[C@H](C(=O)Nc2ccccc2)[C@@H]2C=C[C@H]1O2	-	-	-	-	-	0
CC(=O)c1c(C)[nH]c(C(=O)N2CCc3ccccc3C2)c1C	0	0	0	0	0	0
Cc1ccc2nc(-c3ccccc3Cl)cc(C(=O)Nc3cc(C)on3)c2c1	17.4	0	0	0	0	0	GALR2 ag confirm=0;BLA activ ctr=0
CCN(CC)C(=S)SCC(=O)NC12CC3CC(CC(C3)C1)C2	0	-	-	-	0	-
Nc1ncnc2nc[nH]c12.Nc1ncnc2nc[nH]c12.[Cl][Pt]([Cl])([Cl])[Cl]	-	-	-	-	-	71
N#C/C(=C\c1cn(CCOc2ccccc2F)c2ccccc12)C(=O)NCc1cccs1	9.2	-	-	-	0	-	GALR2 ag confirm=0;BLA activ ctr=0
CC(C(=O)NC1CCCC1)N(C(=O)c1snc(C(N)=O)c1N)c1ccc2c(c1)OCCO2 (configuration not stated)	0	0	0	0	0	0
O=C(Nc1ccc(S(=O)(=O)N2CCCC2)cc1)c1ccc(CN2CCc3ccccc3C2)cc1	0	-	-	-	0	-
CN(C)c1nc(-c2ccccc2)cc(C(F)(F)F)c1C#N	0	-	0	0	0	-	GALR2 ag confirm=0;BLA activ ctr=0
CCOC(=O)C1=C(C)Nc2sc(C(=O)c3ccc(OC)cc3)c(N)c2C1c1ccc(C(=O)OC)cc1 (configuration not stated)	5.6	-	-	-	0	-
Cc1ccc(S(=O)(=O)N2CCCC2C(=O)Oc2ccccc2)cc1 (configuration not stated)	0	0	0	36	0	0
Cc1ccc(C)c(/C(O)=C2/C(=O)C(=O)N(CCN3CCOCC3)C2c2ccco2)c1 (configuration not stated)	0	0	0	0	0	0
COC1=C(c2ccccc2)C(=O)c2ccccc2C1=O	0	-	-	-	0	-
O=C(NC1CCSC1=O)c1ccc(Cl)cc1 (configuration not stated)	0	0	0	0	0	0
COc1cc2c(cc1OC)-c1cc(NC3CCCC3)nc(=O)n1CC2	0	0	0	24	0	0
c1ccc(N2N=C(c3cccs3)CC2c2ccco2)cc1 (configuration not stated)	57	-	0	47	0	-
SMILES	GALR2 agonist	Candida biofilm	S1P2 blocker	S1P2 ag	GALR2 antag	Smad3 inh	others
O=S1(=O)C=C(Sc2nc3cc(Cl)ccc3o2)c2ccccc21	0	-	94.0	0	0	-
COC(=O)c1c(C)[nH]c(C(=O)CSc2nnnn2-c2ccccc2)c1C	99.3	0	0	0	0	0	GALR2 ag confirm=0;BLA activ ctr=0
Clc1ccc(N2N=C(c3cccs3)CC2c2ccco2)cc1 (configuration not stated)	70	-	0	102	0	-
N#C/C(=C/c1cccs1)c1nc2ccccc2[nH]1	0	-	-	-	0	-
CCN(CC)S(=O)(=O)c1ccc(OC)c(NC(=S)Nc2cccc(C)c2)c1	0	-	-	-	0	-
COc1ccc(-c2cc(C3CCN(c4cc(Cl)nc(N)n4)CC3)[nH]n2)cc1	0	-	0	0	0	-
